Several values for one entry are separate records, joined by “and”; a condition that tells them apart may be missing. Equal values may be shown once. In all, about 5,500 compounds went through this assay and about 2,000 (36%) were called active. Another 18% or so got no clear call; they are omitted. No stated cut-off is given here; in the data, active means normalized growth mostly below about 0.91 (no sharp cut-off); inconclusive means no clear call, values can overlap the other calls; inactive means mostly above about 0.92. This is one part of the list.
Assay: chemical genetic growth profiling, strain panel (AID 1159580);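 further: tested at 20 µM; growth read once vehicle control cultures reached saturation at 30 °C; 1 = growth at the plate median or of vehicle wells; lower values mean less growth of the strain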
Details: S. cerevisiae deletion strains, growth OD

Measured: normalized growth

O=C(O)C(O)C(O)C(=O)O (configuration not stated)
inactive: locus YAL013W, strain DEP1, active compounds read low 0.974 | locus YAL021C, strain ccr4, active compounds read low 1 | locus YAL026C, strain drs2, active compounds read low 0.999 | locus YAL030W, strain snc1, active compounds read low 1 | locus YBL061C, strain skt5, active compounds read low 0.989 | locus YBR009C, strain hhf1, active compounds read low 0.99 | locus YBR021W, strain FUR4, active compounds read low 1.02 | locus YBR023C, strain chs3, active compounds read low 0.989 | locus YBR171W, strain sec66, active compounds read low 0.986 | locus YBR229C, strain ROT2, active compounds read low 0.952 | locus YBR231C, strain swc5, active compounds read low 0.996 | locus YBR279W, strain paf1, active compounds read low 0.985 | locus YCL011C, strain gbp2, active compounds read low 0.988 | locus YCL016C, strain dcc1, active compounds read low 0.994 | locus YCL029C, strain bik1, active compounds read low 0.985 | locus YCL061C, strain MRC1, active compounds read low 0.997 | locus YCL069W, strain vba3, active compounds read low 0.982 | locus YCR088W, strain abp1, active compounds read low 0.992 | locus YDL005C, strain med2, active compounds read low 0.984 | locus YDL035C, strain GPR1, active compounds read low 0.996 | locus YDL040C, strain nat1, active compounds read low 1.01 | locus YDL074C, strain BRE1, active compounds read low 0.976 | locus YDL101C, strain DUN1, active compounds read low 0.958 | locus YDL134C, strain PPH21, active compounds read low 0.986 | locus YDL185W, strain tfp1, active compounds read low 0.966 | locus YDL192W, strain arf1, active compounds read low 0.985 | locus YDR001C, strain nth1, active compounds read low 0.996 | locus YDR069C, strain doa4, active compounds read low 0.99 | locus YDR101C, strain arx1, active compounds read low 0.994 | locus YDR137W, strain rgp1, active compounds read low 0.984 | locus YDR150W, strain NUM1, active compounds read low 0.979 | locus YDR159W, strain sac3, active compounds read low 0.975 | locus YDR162C, strain NBP2, active compounds read low 0.95 | locus YDR195W, strain ref2 0.978 | locus YDR297W, strain sur2, active compounds read low 0.99 | locus YDR318W, strain mcm21, active compounds read low 0.999 | locus YDR334W, strain swr1, active compounds read low 0.992 | locus YDR335W, strain msn5, active compounds read low 0.992 | locus YDR388W, active compounds read low 0.99 | locus YDR392W, strain spt3, active compounds read low 1 | locus YDR502C, strain sam2, active compounds read low 0.991 | locus YEL003W, strain gim4, active compounds read low 0.998 | locus YEL037C, strain rad23, active compounds read low 1 | locus YEL061C, strain CIN8 (second series), active compounds read low 1 | locus YEL061C, strain CIN8, active compounds read low 0.984 | locus YER015W, strain faa2, active compounds read low 0.992 | locus YER016W, strain bim1, active compounds read low 1 | locus YER110C, active compounds read low 0.982 | locus YER111C, strain swi4, active compounds read low 0.988 | locus YER155C, strain BEM2 (second series), active compounds read low 0.991 | locus YER155C, strain BEM2, active compounds read low 0.992 | locus YER167W, strain BCK2, active compounds read low 0.989 | locus YFR010W, strain ubp6, active compounds read low 1 | locus YGL078C, strain dbp3, active compounds read low 0.99 | locus YGL086W, strain mad1, active compounds read low 1 | locus YGL167C, strain pmr1, active compounds read low 1.02 | locus YGL173C, strain kem1, active compounds read low 0.974 | locus YGL227W, strain vid30, active compounds read low 0.997 | locus YGL240W, strain doc1, active compounds read low 0.991 | locus YGL248W, strain PDE1, active compounds read low 0.98 | locus YGL253W, strain hxk2, active compounds read low 0.994 | locus YGR078C, strain PAC10, active compounds read low 0.99 | locus YGR135W, strain pre9, active compounds read low 0.978 | locus YGR229C, strain SMI1, active compounds read low 0.995 | locus YGR252W, strain gcn5, active compounds read low 1.03 | locus YHR013C, strain ard1, active compounds read low 0.987 | locus YHR027C, strain rpn1, active compounds read low 0.987 | locus YHR030C, strain SLT2, active compounds read low 0.997 and 0.963 | locus YHR079C, strain IRE1 (second series), active compounds read low 0.996 | locus YHR079C, strain IRE1, active compounds read low 0.976 | locus YHR094C, strain hxt1, active compounds read low 0.987 | locus YHR129C, strain ARP1, active compounds read low 0.993 | locus YHR142W, strain chs7, active compounds read low 0.983 | locus YHR200W, strain rpn10, active compounds read low 0.99 | locus YIL066C, strain RNR3, active compounds read low 0.996 | locus YIL073C, strain SPO22, active compounds read low 1.01 | locus YIL125W, strain kgd1, active compounds read low 0.995 | locus YIR030C, strain dcg1, active compounds read low 0.989 | locus YJL092W, strain hpr5, active compounds read low 1 | locus YJL095W, strain BCK1 (second series), active compounds read low 1 | locus YJL095W, strain BCK1, active compounds read low 1 and 0.963 | locus YJL115W, strain asf1, active compounds read low 0.997 | locus YJL129C, strain trk1, active compounds read low 0.98 | locus YJL134W, strain LCB3, active compounds read low 0.982 | locus YJL154C, strain vps35, active compounds read low 0.988 | locus YJL164C, strain tpk1, active compounds read low 1.01 | locus YJL166W, strain qcr8, active compounds read low 0.989 | locus YJL168C, strain set2, active compounds read low 0.996 | locus YJL187C, strain SWE1 (second series), active compounds read low 0.98 | locus YJL187C, strain SWE1, active compounds read low 1 | locus YJR043C, strain POL32, active compounds read low 1.03 | locus YJR066W, strain TOR1, active compounds read low 0.943

From PubChem BioAssay AID1159580 (chemical genetic matrix, 2015)
